Laboratory results published in the supplement of paper PMC7411054.

Key:
Assay in all cases: phenotypically active (imaging signature differs from DMSO and reproducible) at any of 0.3-9 uM (binary (1 = active, 0 = inactive)); higher = active
Conditions in all cases: treatment time: 24 h
A549-ACTB-RAB5A = tested on: A549-ACTB-RAB5A
Procedure, shortened: (§1)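 Four wells per concentration (0.3, 1, 3 or 9 µM) were treated for 24 h in each of fifteen gene-edited reporter lines from A549, HepG2 and WPMY1 cells, then imaged live. After normalising live-cell features to solvent control wells, deviation was defined as ≥3 of 4 wells lying past the 95th percentile of control Euclidean distances. Reproducibility was defined as a median replicate Pearson correlation above the 95th percentile of non-replicates. Both had to hold for phenotypic activity.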

A549-CANX-COX4 = tested on: A549-CANX-COX4
Procedure, shortened: as §1

A549-GM130-SQSTM1 = tested on: A549-GM130-SQSTM1
Procedure, shortened: as §1

A549-TP53BP1-CLTA = tested on: A549-TP53BP1-CLTA
Procedure, shortened: as §1

A549-TUBA1B-RELA = tested on: A549-TUBA1B-RELA
Procedure, shortened: as §1

HepG2-ACTB-RAB5A = tested on: HepG2-ACTB-RAB5A
Procedure, shortened: as §1

HepG2-CANX-COX4 = tested on: HepG2-CANX-COX4
Procedure, shortened: as §1

HepG2-GM130-SQSTM1 = tested on: HepG2-GM130-SQSTM1
Procedure, shortened: as §1

HepG2-TP53BP1-CLTA = tested on: HepG2-TP53BP1-CLTA
Procedure, shortened: as §1

HepG2-TUBA1B-RELA = tested on: HepG2-TUBA1B-RELA
Procedure, shortened: as §1

WPMY1-ACTB-RAB5A = tested on: WPMY1-ACTB-RAB5A
Procedure, shortened: as §1

WPMY1-CANX-COX4 = tested on: WPMY1-CANX-COX4
Procedure, shortened: as §1

WPMY1-GM130-SQSTM1 = tested on: WPMY1-GM130-SQSTM1
Procedure, shortened: as §1

WPMY1-TP53BP1-CLTA = tested on: WPMY1-TP53BP1-CLTA
Procedure, shortened: as §1

WPMY1-TUBA1B-RELA = tested on: WPMY1-TUBA1B-RELA
Procedure, shortened: as §1

Measured: phenotypically active

CCC1(C)OC(=O)N(C)C1=O (stereo not given) [paramethadione]
inactive: A549-ACTB-RAB5A 0 | A549-CANX-COX4 0 | A549-GM130-SQSTM1 0 | A549-TP53BP1-CLTA 0 | A549-TUBA1B-RELA 0 | HepG2-ACTB-RAB5A 0 | HepG2-CANX-COX4 0 | HepG2-GM130-SQSTM1 0 | HepG2-TP53BP1-CLTA 0 | HepG2-TUBA1B-RELA 0 | WPMY1-ACTB-RAB5A 0 | WPMY1-CANX-COX4 0 | WPMY1-GM130-SQSTM1 0 | WPMY1-TP53BP1-CLTA 0 | WPMY1-TUBA1B-RELA 0

O=c1[nH]cnc2c1ncn2[C@H]1CC[C@@H](CO)O1 [Didanosine]
inactive: A549-ACTB-RAB5A 0 | A549-CANX-COX4 0 | A549-GM130-SQSTM1 0 | A549-TP53BP1-CLTA 0 | A549-TUBA1B-RELA 0 | HepG2-ACTB-RAB5A 0 | HepG2-CANX-COX4 0 | HepG2-GM130-SQSTM1 0 | HepG2-TP53BP1-CLTA 0 | HepG2-TUBA1B-RELA 0 | WPMY1-ACTB-RAB5A 0 | WPMY1-CANX-COX4 0 | WPMY1-GM130-SQSTM1 0 | WPMY1-TP53BP1-CLTA 0 | WPMY1-TUBA1B-RELA 0

Cc1[nH]c(=O)c(C#N)cc1-c1ccncc1 [Milrinone]
inactive: A549-ACTB-RAB5A 0 | A549-CANX-COX4 0 | A549-GM130-SQSTM1 0 | A549-TP53BP1-CLTA 0 | A549-TUBA1B-RELA 0 | HepG2-ACTB-RAB5A 0 | HepG2-CANX-COX4 0 | HepG2-GM130-SQSTM1 0 | HepG2-TP53BP1-CLTA 0 | HepG2-TUBA1B-RELA 0 | WPMY1-ACTB-RAB5A 0 | WPMY1-CANX-COX4 0 | WPMY1-GM130-SQSTM1 0 | WPMY1-TP53BP1-CLTA 0 | WPMY1-TUBA1B-RELA 0

CC(C)N(CCC(=O)c1ccc2ccccc2c1)Cc1ccccc1
inactive: A549-ACTB-RAB5A 0 | A549-CANX-COX4 0 | A549-GM130-SQSTM1 0 | A549-TP53BP1-CLTA 0 | A549-TUBA1B-RELA 0 | HepG2-ACTB-RAB5A 0 | HepG2-CANX-COX4 0 | HepG2-GM130-SQSTM1 0 | HepG2-TP53BP1-CLTA 0 | HepG2-TUBA1B-RELA 0 | WPMY1-ACTB-RAB5A 0 | WPMY1-CANX-COX4 0 | WPMY1-GM130-SQSTM1 0 | WPMY1-TP53BP1-CLTA 0 | WPMY1-TUBA1B-RELA 0

Cc1c(OCC(F)(F)F)ccnc1CS(=O)c1nc2ccccc2[nH]1 (stereo not given) [lansoprazole]
inactive: A549-ACTB-RAB5A 0 | A549-CANX-COX4 0 | A549-GM130-SQSTM1 0 | A549-TP53BP1-CLTA 0 | A549-TUBA1B-RELA 0 | HepG2-ACTB-RAB5A 0 | HepG2-CANX-COX4 0 | HepG2-GM130-SQSTM1 0 | HepG2-TP53BP1-CLTA 0 | HepG2-TUBA1B-RELA 0 | WPMY1-ACTB-RAB5A 0 | WPMY1-CANX-COX4 0 | WPMY1-GM130-SQSTM1 0 | WPMY1-TP53BP1-CLTA 0 | WPMY1-TUBA1B-RELA 0

CCc1cc2c(=O)c(-c3nc4ccccc4s3)coc2c(CN2CCCCC2)c1O
inactive: A549-ACTB-RAB5A 0 | A549-CANX-COX4 0 | A549-GM130-SQSTM1 0 | A549-TP53BP1-CLTA 0 | A549-TUBA1B-RELA 0 | HepG2-ACTB-RAB5A 0 | HepG2-CANX-COX4 0 | HepG2-GM130-SQSTM1 0 | HepG2-TP53BP1-CLTA 0 | HepG2-TUBA1B-RELA 0 | WPMY1-ACTB-RAB5A 0 | WPMY1-CANX-COX4 0 | WPMY1-GM130-SQSTM1 0 | WPMY1-TP53BP1-CLTA 0 | WPMY1-TUBA1B-RELA 0

Cc1ccccc1Sc1ccc(/C=C2/SC(=S)NC2=O)cc1[N+](=O)[O-]
inactive: A549-ACTB-RAB5A 0 | A549-CANX-COX4 0 | A549-GM130-SQSTM1 0 | A549-TP53BP1-CLTA 0 | A549-TUBA1B-RELA 0 | HepG2-ACTB-RAB5A 0 | HepG2-CANX-COX4 0 | HepG2-GM130-SQSTM1 0 | HepG2-TP53BP1-CLTA 0 | HepG2-TUBA1B-RELA 0 | WPMY1-ACTB-RAB5A 0 | WPMY1-CANX-COX4 0 | WPMY1-GM130-SQSTM1 0 | WPMY1-TP53BP1-CLTA 0 | WPMY1-TUBA1B-RELA 0

O=C(O)CCc1ccccc1 [Hydrocinnamic acid]
inactive: A549-ACTB-RAB5A 0 | A549-CANX-COX4 0 | A549-GM130-SQSTM1 0 | A549-TP53BP1-CLTA 0 | A549-TUBA1B-RELA 0 | HepG2-ACTB-RAB5A 0 | HepG2-CANX-COX4 0 | HepG2-GM130-SQSTM1 0 | HepG2-TP53BP1-CLTA 0 | HepG2-TUBA1B-RELA 0 | WPMY1-ACTB-RAB5A 0 | WPMY1-CANX-COX4 0 | WPMY1-GM130-SQSTM1 0 | WPMY1-TP53BP1-CLTA 0 | WPMY1-TUBA1B-RELA 0

CCOc1ccccc1OCCN[C@H](C)Cc1ccc(OC)c(S(N)(=O)=O)c1 [tamsulosin]
inactive: A549-ACTB-RAB5A 0 | A549-CANX-COX4 0 | A549-GM130-SQSTM1 0 | A549-TP53BP1-CLTA 0 | A549-TUBA1B-RELA 0 | HepG2-ACTB-RAB5A 0 | HepG2-CANX-COX4 0 | HepG2-GM130-SQSTM1 0 | HepG2-TP53BP1-CLTA 0 | HepG2-TUBA1B-RELA 0 | WPMY1-ACTB-RAB5A 0 | WPMY1-CANX-COX4 0 | WPMY1-GM130-SQSTM1 0 | WPMY1-TP53BP1-CLTA 0 | WPMY1-TUBA1B-RELA 0

CC(=O)O[C@H]1C[C@@H]2CC[C@@H]3[C@H](CC[C@@]4(C)[C@H]3C[C@H]([N+]3(C)CCCCC3)[C@@H]4OC(C)=O)[C@@]2(C)C[C@@H]1N1CCCCC1 [vecuronium]
inactive: A549-ACTB-RAB5A 0 | A549-CANX-COX4 0 | A549-GM130-SQSTM1 0 | A549-TP53BP1-CLTA 0 | A549-TUBA1B-RELA 0 | HepG2-ACTB-RAB5A 0 | HepG2-CANX-COX4 0 | HepG2-GM130-SQSTM1 0 | HepG2-TP53BP1-CLTA 0 | HepG2-TUBA1B-RELA 0 | WPMY1-ACTB-RAB5A 0 | WPMY1-CANX-COX4 0 | WPMY1-GM130-SQSTM1 0 | WPMY1-TP53BP1-CLTA 0 | WPMY1-TUBA1B-RELA 0

CCCSc1nc2c(c(=O)n1-c1ccccc1)SCC2
inactive: A549-ACTB-RAB5A 0 | A549-CANX-COX4 0 | A549-GM130-SQSTM1 0 | A549-TP53BP1-CLTA 0 | A549-TUBA1B-RELA 0 | HepG2-ACTB-RAB5A 0 | HepG2-CANX-COX4 0 | HepG2-GM130-SQSTM1 0 | HepG2-TP53BP1-CLTA 0 | HepG2-TUBA1B-RELA 0 | WPMY1-ACTB-RAB5A 0 | WPMY1-CANX-COX4 0 | WPMY1-GM130-SQSTM1 0 | WPMY1-TP53BP1-CLTA 0 | WPMY1-TUBA1B-RELA 0

O=C(O)CCCc1ccccc1 [Sodium 4-Phenylbutyrate]
inactive: A549-ACTB-RAB5A 0 | A549-CANX-COX4 0 | A549-GM130-SQSTM1 0 | A549-TP53BP1-CLTA 0 | A549-TUBA1B-RELA 0 | HepG2-ACTB-RAB5A 0 | HepG2-CANX-COX4 0 | HepG2-GM130-SQSTM1 0 | HepG2-TP53BP1-CLTA 0 | HepG2-TUBA1B-RELA 0 | WPMY1-ACTB-RAB5A 0 | WPMY1-CANX-COX4 0 | WPMY1-GM130-SQSTM1 0 | WPMY1-TP53BP1-CLTA 0 | WPMY1-TUBA1B-RELA 0

O=[N+]([O-])c1c(Nc2cc(F)cc(Cl)c2)ccc2nonc12
inactive: A549-ACTB-RAB5A 0 | A549-CANX-COX4 0 | A549-GM130-SQSTM1 0 | A549-TP53BP1-CLTA 0 | A549-TUBA1B-RELA 0 | HepG2-ACTB-RAB5A 0 | HepG2-CANX-COX4 0 | HepG2-GM130-SQSTM1 0 | HepG2-TP53BP1-CLTA 0 | HepG2-TUBA1B-RELA 0 | WPMY1-ACTB-RAB5A 0 | WPMY1-CANX-COX4 0 | WPMY1-GM130-SQSTM1 0 | WPMY1-TP53BP1-CLTA 0 | WPMY1-TUBA1B-RELA 0

CC(C)C(=O)SCCCCC[C@H](NC(=O)OC(C)(C)C)C(=O)NC12CC3CC(CC(C3)C1)C2
inactive: A549-ACTB-RAB5A 0 | A549-CANX-COX4 0 | A549-GM130-SQSTM1 0 | A549-TP53BP1-CLTA 0 | A549-TUBA1B-RELA 0 | HepG2-ACTB-RAB5A 0 | HepG2-CANX-COX4 0 | HepG2-GM130-SQSTM1 0 | HepG2-TP53BP1-CLTA 0 | HepG2-TUBA1B-RELA 0 | WPMY1-ACTB-RAB5A 0 | WPMY1-CANX-COX4 0 | WPMY1-GM130-SQSTM1 0 | WPMY1-TP53BP1-CLTA 0 | WPMY1-TUBA1B-RELA 0
